Here are results for 38 molecules from the supplement of paper PMC8371130.

Counter-ions that a name gives are not always drawn.

For the experiment, the system named is HL-1. Kind of experiment: relative cell viability (CellTiter-Glo) vs DMSO control (% of DMSO control); higher = more viable cells. The settings on record: oxygen condition: hypoxia 48 h (1% O2) + reoxygenation 24 h; 200 nM. In outline:
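HL-1 mouse atrial cardiomyocytes were plated in 384-well plates at 1000 cells per well together with compounds at 40, 200, 1000 or 5000 nM in 0.01% DMSO. One day later, cells went to a hypoxic workstation (1% O2) for 48 h, then were reoxygenated for 24 h in a normal incubator, or stayed in normoxia for the same time. Cell viability was read by CellTiter-Glo luminescence and normalised to vehicle-treated control cells.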
Consider `CN(C)CCOC(C)(c1ccccc1)c1ccccn1` (stereo not drawn) [Doxylamine Succinate], for which the relative cell viability is 104. Next, `CC(C[N+](C)(C)C)OC(N)=O` (stereo not drawn) [Bethanechol chloride]: 99.6; `CC(C)NC[C@H](O)COc1ccc(CCOCC2CC2)cc1` [Levobetaxolol HCl]: 102; `CNC[C@H](O)c1cccc(O)c1` [Phenylephrine HCl]: 108. Next, `CC1(C)O[C@@H]2[C@@H](CO[C@@]3(COS(N)(=O)=O)OC(C)(C)O[C@@H]23)O1` [Topiramate]: 91.8; `O=C1c2cccc3c2[C@H](CCC3)CN1[C@@H]1CN2CCC1CC2` [Palonosetron HCl]: 109.

Consider `NS(=O)(=O)c1cc2c(cc1Cl)N=CNS2(=O)=O` [Chlorothiazide], for which the relative cell viability was 112. For the molecule `Nc1ncn([C@@H]2O[C@H](CO)[C@@H](O)[C@H]2O)c(=O)n1` [Azacitidine], the relative cell viability came to 101. Next, `O=C(O)Cc1cc(I)c(Oc2ccc(O)c(I)c2)c(I)c1` [Tiratricol]: 99.5; `Cc1onc(-c2ccccc2)c1C(=O)N[C@@H]1C(=O)N2[C@@H]1SC(C)(C)[C@@H]2C(=O)O` [Oxacillin sodium monohydrate]: 107.

In the case of `N[C@@H](Cc1cc(I)c(Oc2cc(I)c(O)c(I)c2)c(I)c1)C(=O)O` [L-Thyroxine], the relative cell viability was determined as 101. Next, `COc1ccc(Cl)cc1C(=O)NCCc1ccc(S(=O)(=O)NC(=O)NC2CCCCC2)cc1` [Glyburide]: 106; `COC(=O)C1=C(C)NC(C)=C(C(=O)OC(C)C)C1c1cccc2nonc12` (stereo not drawn) [Isradipine]: 111; `CN(C)CCN(Cc1ccccc1)c1ccccn1` [Tripelennamine HCl]: 87.6. `CN1CCCCC1CCN1c2ccccc2Sc2ccc([S+](C)[O-])cc21` (stereo not drawn) [Mesoridazine Besylate]: the relative cell viability stood at 106. Next, `N[C@@H](Cc1ccc(O)c(O)c1)C(=O)O` [Levodopa]: 109; `CNCC[C@H](Oc1cccc2ccccc12)c1cccs1` [Duloxetine HCl]: 96; `CCCNC(C)C(=O)Nc1c(C)csc1C(=O)OC` (stereo not drawn) [Articaine HCl]: 103. Next, `CCOc1nc2cccc(C(=O)O)c2n1Cc1ccc(-c2ccccc2-c2nnn[nH]2)cc1` [Candesartan]: 105; `COc1ccc(-c2nc3cc(C4=NNC(=O)CC4C)ccc3[nH]2)cc1` (stereo not drawn) [Pimobendan]: 108. For `CCCN[C@H]1CCc2nc(N)sc2C1` [Pramipexole dihydrochloride monohydrate], the relative cell viability amounted to 98.2. Turning to `CCN(CC)C(=S)SSC(=S)N(CC)CC` [Disulfiram], the relative cell viability was found to be 8.25. For the molecule `CN[C@H](CC(C)C)C(=O)N[C@H]1C(=O)N[C@@H](CC(N)=O)C(=O)N[C@H]2C(=O)N[C@H]3C(=O)N[C@H](C(=O)N[C@H](C(=O)O)c4cc(O)cc(O)c4-c4cc3ccc4O)[C@H](O)c3ccc(c(Cl)c3)Oc3cc2cc(c3O[C@@H]2O[C@H](CO)[C@@H](O)[C@H](O)[C@H]2O[C@H]2C[C@](C)(N)[C@H](O)[C@H](C)O2)Oc2ccc(cc2Cl)[C@H]1O` [Vancomycin HCl], the relative cell viability was determined as 92.7. Next, `COC(=O)[C@H](c1ccccc1Cl)N1CCc2sccc2C1` [Clopidogrel]: 103. Next, `CN(CCOc1ccc(NS(C)(=O)=O)cc1)CCc1ccc(NS(C)(=O)=O)cc1` [Dofetilide]: 99.8; `COC(=O)N[C@H](C(=O)N[C@@H](Cc1ccccc1)[C@@H](O)CN(Cc1ccc(-c2ccccn2)cc1)NC(=O)[C@@H](NC(=O)OC)C(C)(C)C)C(C)(C)C` [Atazanavir sulfate]: 101; `CN(C)CCc1c[nH]c2ccc(Cn3cncn3)cc12` [Rizatriptan Benzoate]: 108. Next, `CC=CC1=C(C(=O)O)N2C(=O)[C@@H](NC(=O)[C@H](N)c3ccc(O)cc3)[C@H]2SC1` [Cefprozil hydrate]: 104; `NC(=O)CC[C@H](N)C(=O)O` [L-Glutamine]: 99.1; `CCOC(=O)[C@H](CCc1ccccc1)N[C@@H](C)C(=O)N1[C@H](C(=O)O)C[C@@H]2CCC[C@@H]21` [Ramipril]: 115.

`CN(C)CCCN1c2ccccc2Sc2ccc(C(F)(F)F)cc21` [Triflupromazine HCl]: the relative cell viability amounted to 105. Next, `OC(CCN1CCCCC1)(c1ccccc1)C1CC2C=CC1C2` (stereo not drawn) [Biperiden HCl]: 104; `CC(=O)Oc1ccccc1C(=O)O` [Aspirin]: 101; `COc1ccccc1OCC(O)COC(N)=O` (stereo not drawn) [Methocarbamol]: 107.

Regarding `CCC(C)n1ncn(-c2ccc(N3CCN(c4ccc(OCC5COC(Cn6cncn6)(c6ccc(Cl)cc6Cl)O5)cc4)CC3)cc2)c1=O` (stereo not drawn) [Itraconazole], the relative cell viability is 101. Regarding `NC(=O)c1ncn([C@@H]2O[C@H](CO)[C@@H](O)[C@H]2O)c1O` [Mizoribine], the relative cell viability is 109. Next, `COc1cc(OC)c(C(=O)CCCN2CCCC2)c(OC)c1` [Buflomedil HCl]: 99.7; `COc1ccc2cc1Oc1ccc(cc1)C[C@H]1c3c(cc4c(c3Oc3cc5c(cc3OC)CCN(C)[C@@H]5C2)OCO4)CCN1C` [Cepharanthine]: 91.7.
